Laboratory results as given in PubChem BioAssay AID489038 (National Center for Advancing Translational Sciences (NCATS), 2010).
Records with an inconclusive call do not appear. Entries that show only a call come without a potency. Activity calls are given as the source filed them. Calls come from the whole dose curve; as a rule, active = well fitted inhibition curve with a large enough effect; inconclusive = small, poorly fitted or top-dose-only effect, or effect the other way; inactive = no such curve, though single readings can be large or run the other way.

Assay: DHR3 selectivity assay for inhibitors of ROR gamma transcriptional activity
Settings: Drosophila S2 Gal4-DHR3 UAS-luciferase, 20 h; series mostly up to 92.2 µM
Excerpt: NIH Molecular Libraries Probe Production Network [MLPCN] NIH Chemical Genomics Center [NCGC] MLPCN Grant: R03 DA026211-01 Assay Provider: Dan Littman, New York University Assay Overview: The retinoic acid-related orphan receptor (ROR) gamma is a transcription factor that has a central role in the differentiation of Th17 cells, a subset of T helper cells that secrete the inflammatory cytokines IL-17A, IL-17F, and IL-22. Th17 cells have been implicated in graft versus host disease, autoimmune disease and asthma. RORgamma is induced in naive T helper cells in the presence of TGF-beta combined with IL-6, IL-21, or IL-23, and thereafter directs the expression of the Th17 lineage cytokines. To identify […] inhibitors, a Drosophila Schneider cell line was stably transfected with two vectors: a gene expressing a fusion of the Gal4 DNA binding domain and the transactivation domain of the Drosophila Hormone Receptor 3 (DHR3), under the control of the metallothionine promoter and a Photinus luciferase reporter regulated by the Gal4 binding site enhancer, UAS. […] Small molecule inhibitors that inhibit components common to the RORgamma and DHR3 assays, such as proteins that interact with general nuclear hormone receptors, will be active in both assays and thus scored as nonselective.
Assay Protocol Summary: For screening, 600 cells in 4 uL/well were dispensed into white solid 1536-well plates (Grenier) using a solenoid-based dispenser. Following transfer of 23 nL compound or DMSO vehicle by a pin tool, the plates were incubated 1 hr at ambient temperature, and 1 uL/well copper sulfate (700 uM final concentration) was added. The plates were centrifuged 15 s at 1000 RPM and incubated 20 hr at ambient temperature. After addition of 1.5 uL Photinus luciferase detection reagent, the plates were incubated 10 min at ambient temperature and then read by an ViewLux (Perkin Elmer) to detect luminescence.
Potency is the fitted concentration of half-maximal effect.

SMILES	Potency
COc1cc(O)c(C(CC(=O)N2CCCC(C(=O)c3ccccc3)C2)c2ccc3c(c2)OCO3)c(OC)c1 (stereo not given)	inactive
COc1cc(O)c(C(CC(=O)N2CCCC(c3nc4ccccc4o3)C2)c2ccc3c(c2)OCO3)c(OC)c1 (stereo not given)	inactive
COc1cc(O)c(C(CC(=O)NC2CCCc3ccccc32)c2ccc3c(c2)OCO3)c(OC)c1 (stereo not given)	inactive
Cc1cccc(-c2nc3cc(NC(=O)C4CCCO4)ccc3o2)c1 (stereo not given)	2290 nM (active)
COc1cc(O)c(C(CC(=O)N2CCOCC2)c2ccc(C)cc2)c(OC)c1 (stereo not given)	inactive
COc1cc(O)c(C(CC(=O)N2CCC(C)CC2)c2ccc(OC)c(OC)c2)c(OC)c1 (stereo not given)	inactive
COc1cc(O)c(C(CC(=O)N2CCCC(C)C2)c2ccc(-c3ccccc3)cc2)c(OC)c1 (stereo not given)	inactive
CC1CCCN(C(=O)CC(c2ccc3c(c2)OCO3)c2ccc3ccccc3c2O)C1 (stereo not given)	inactive
COCC1CCCCN1C(=O)c1cc(COc2ccc3ncccc3c2)on1 (stereo not given)	9110 nM (active)
COc1cc(O)c(C(CC(=O)NC2CCC(C)CC2)c2ccc3c(c2)OCO3)c(OC)c1 (stereo not given)	inactive
COC(=O)Cn1c(CN2CCc3ccccc3C2)nc2c1c(=O)n(C)c(=O)n2C	8120 nM (active)
Cc1cc(C)c2[nH]c(C(=O)Nc3ccc4c(c3)OCO4)cc2c1	204 nM (active)
COc1cc(O)c(C(CC(=O)N2CCc3ccccc32)c2ccc3c(c2)OCO3)c(OC)c1 (stereo not given)	inactive
COC(=O)c1ccc(OCC(=O)c2ccc(O)cc2O)cc1	363 nM (active)
COc1ccc(C(CC(=O)Nc2ccc(F)cc2)c2ccccc2)cc1 (stereo not given)	inactive
CCOC(=O)c1sc(NC(=O)c2cc3c(s2)CCC(C)C3)nc1C (stereo not given)	51.2 nM (active)
Cc1cc(C)c2sc(NC(=O)c3ccc(N4C(=O)CCC4=O)cc3)nc2c1	102 nM (active)
COc1ccc(C(=O)/C=C/c2ccc(OC)cc2OC)c(O)c1	645 nM (active)
COc1cc(O)c(C(CC(=O)N2CCCC(C)(C)C2)c2ccc3c(c2)OCO3)c(OC)c1 (stereo not given)	inactive
CN(C)S(=O)(=O)c1ccc(NC(=O)/C=C/c2ccccc2Cl)cc1	1620 nM (active)

SMILES	Potency
COc1cc(O)c(C(CC(=O)N2CCCC(C)C2)c2ccccc2OC)c(OC)c1 (stereo not given)	inactive
CC1CCCN(C(=O)CC(c2ccc3c(c2)OCO3)c2ccc(O)cc2O)C1 (stereo not given)	inactive
COc1ccccc1CNC(=O)[C@@H](NC(=O)C1CCN(C(=O)[C@@H]2CCCN2C(=O)OC(C)(C)C)CC1)C(C)C	inactive
COc1ccccc1C(CC(=O)N1CCCC(C)C1)c1ccccc1 (stereo not given)	inactive
CCOC(=O)c1sc(NC(=O)c2ccc(S(=O)(=O)N(C)C)cc2)nc1C	45.7 nM (active)
COc1cc(O)c(C(CC(=O)N2CCCC(C)C2)c2ccccc2C)c(OC)c1 (stereo not given)	inactive
COc1cc(O)c(C(CC(=O)NCc2ccccc2)c2ccc3c(c2)OCO3)c(OC)c1 (stereo not given)	inactive
CCOC(=O)Cn1c(CN2CCc3ccccc3C2)nc2c1c(=O)n(C)c(=O)n2C	6450 nM (active)
O=C(CCCN1C(=O)/C(=C/c2ccccc2Cl)SC1=S)Nc1cccnc1	645 nM (active)
CCOc1ccc(-c2cc(CCCC(=O)NCc3cccnc3)no2)cc1	812 nM (active)
CCC1(CC)CCN(C(=O)CC(c2ccc3c(c2)OCO3)c2c(O)cc(OC)cc2OC)C1 (stereo not given)	inactive
COc1cc(O)c(C(CC(=O)N2CCCC(CN3CCCCC3)C2)c2ccc3c(c2)OCO3)c(OC)c1 (stereo not given)	inactive
CC1CCCN(C(=O)CC(c2ccc3c(c2)OCO3)c2cc(C(C)C)ccc2O)C1 (stereo not given)	inactive
Cc1cccc(C(CC(=O)NCCc2ccccc2)c2ccccc2)c1O (stereo not given)	inactive
CCC1CCCN(C(=O)CC(c2ccc3c(c2)OCO3)c2c(O)cc(OC)cc2OC)C1 (stereo not given)	inactive
CC1CCCN(C(=O)CC(c2ccc3c(c2)OCO3)c2cc(-c3ccccc3)ccc2O)C1 (stereo not given)	inactive
C[C@@H]1[C@H](C)CC[C@]2(C(=O)O)CC[C@]3(C)C(=CC[C@@H]4[C@@]5(C)CC[C@H](O)C(C)(C)[C@H]5CC[C@]43C)[C@@H]12	18200 nM (active)
CC(C)(C)c1ccc(-c2noc(CCC(=O)Nc3cccnc3)n2)cc1	51.2 nM (active)
COCC1CCCN(C(=O)CC(c2ccc3c(c2)OCO3)c2c(O)cc(OC)cc2OC)C1 (stereo not given)	inactive
COc1cc(O)c(C(CC(=O)N2CCCC(C)C2)c2ccc3c(c2)OCO3)c(OC)c1 (stereo not given)	inactive
